Experimental findings from PubChem BioAssay (EPA / NIEHS) are described below.

Where “and” joins values, the source holds several entries; their conditions need not be identical. Equal entries are not always repeated. Results filed as inconclusive are left out. Calls of active or inactive are those of the source. The calls were made as follows, unless noted: active = hit-call score of the fitted dose curve at least 0.9, where 1 is the maximum; inconclusive = response in the unintended direction; inactive = score below 0.9.

Read-out in assay [1]: ABC Transporter (ABCB11), ABCB11 (gene 8647)
Description: CLD_ABCB11_6hr: CellzDirect (CLD) Gene Expression Assay for ABC Transporter (ABCB11) at 6 hours (AID 2283675).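 Also: hits raise ABCB11 mRNA level so AC50 marks induction.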 In a few lines:
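Read-out was ABCB11 mRNA gain of signal by quantitative nuclease protection assay, relative to 0.2% DMSO vehicle, 6 h post-dose. Cells were primary human hepatocytes from two donors, treated across multiple concentrations; phase-contrast cytotoxicity noted yes/no.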

Read-out in assay [2]: Cytochrome P450 2B6 (Homo sapiens) (UniProt P20813)
The assay is described as follows: CLD_CYP2B6_6hr: CellzDirect (CLD) Gene Expression Assay for xenobiotic metabolism (CYP2B6) at 6 hours (AID 2283677).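 Also: actives raise CYP2B6 transcript above DMSO baseline so AC50 marks an inducer.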 A digest of the protocol:
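CYP2B6 transcript levels, read by chemiluminescent qNPA, were fitted for increase versus DMSO baseline; cultured human liver hepatocytes from two donor preparations were harvested 6 h after exposure to test chemicals at multiple concentrations.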

Assay [3] in a line: CCTE_Padilla_ZF_144hpf_TERATOSCORE: (Legacy) CCTE's 144 Hour Post-fertilization zebrafish Assay Teratoscore, Padilla Lab (AID 2283679; active = hit-call score of the fitted dose curve at least 0.9, where 1 is the maximum; inactive = score below 0.9;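 also: zebrafish embryos with chorions exposed by immersion from 6-8 hpf to 5 dpf with daily renewal; teratogenicity score from eye scoring of death hatching and malformations at 144 hpf; higher score means more developmental defects relative to DMSO baseline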). In a few lines:
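Larvae scored by eye at 144 hpf for death, hatching and malformations after a day in clean Hanks'. Before that, daily-renewed exposure at 80 uM (0.4% DMSO, 26C) from roughly 6-8 hpf through 5 dpf, 4 embryos per chemical.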

Read-out in assay [4]: Glyceraldehyde-3-phosphate dehydrogenase (Homo sapiens) (UniProt P04406)
Description: CLD_GAPDH_6hr: CellzDirect (CLD) Gene Expression Assay for Baseline Control (Glyceraldehyde 3-phosphate dehydrogenase) at 6 hours (AID 2283681).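 Also: active means increased signal relative to DMSO vehicle.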 A digest of the protocol:
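GAPDH baseline-control readout from qNPA (S1 nuclease digestion, probe hybridization, chemiluminescence) in lysates of cultured human hepatocytes harvested 6 h post-dosing. Chemicals tested at multiple concentrations versus 0.2% DMSO vehicle; microscopy-based cytotoxicity flagged yes/no.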

Read-out in assay [5]: ABC Transporter (ABCB1), ABCB1 (gene 5243)
The assay is described as follows: CLD_ABCB1_24hr: CellzDirect (CLD) Gene Expression Assay for ABC Transporter (ABCB1) at 24 hours (AID 2283684). In a few lines: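 ABCB1 mRNA induction versus 0.2% DMSO vehicle was read by qNPA chemiluminescence at 24 h. Cultured human hepatocytes from two donor preparations received daily fresh dosing, and phase-contrast cytotoxicity calls were annotated alongside the data.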

Read-out in assay [6]: Cytochrome P450 2B6 (Homo sapiens) (UniProt P20813)
The assay is described as follows: CLD_CYP2B6_24hr: CellzDirect (CLD) Gene Expression Assay for xenobiotic metabolism (CYP2B6) at 24 hours (AID 2283686). A digest of the protocol:
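qNPA chemiluminescent measurement of mRNA at 24 hours in human primary hepatocyte cultures from two donor preparations, with daily fresh dosing and 0.2% DMSO vehicle as baseline. Morphology-based cytotoxicity flagged yes/no.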

Read-out in assay [7]: glucuronosyltransferase (UGT1A1), UGT1A1 (gene 54658)
Description: CLD_UGT1A1_24hr: CellzDirect (CLD) Gene Expression Assay for glucuronosyltransferase (UGT1A1) at 24 hours (AID 2283696). A digest of the protocol: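 UGT1A1 transcript induction was measured by quantitative nuclease protection assay (chemiluminescence) in human hepatocyte cultures 24 h after daily fresh dosing, with 0.2% DMSO as vehicle and baseline.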

Read-out in assay [8]: ABC Transporter (ABCB11), ABCB11 (gene 8647)
The assay is described as follows: CLD_ABCB11_48hr: CellzDirect (CLD) Gene Expression Assay for ABC Transporter (ABCB11) at 48 hours (AID 2283697). A digest of the protocol:
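Induction of ABCB11 mRNA relative to 0.2% DMSO, measured at 48 h by qNPA chemiluminescence. Cultured human hepatocytes (two donors) received fresh dosing solutions at several concentrations on two consecutive days.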

Read-out in assay [9]: Cytochrome P450 3A4 (Homo sapiens) (UniProt P08684)
Description: CLD_CYP3A4_48hr: CellzDirect (CLD) Gene Expression Assay for xenobiotic metabolism (CYP3A4) at 48 hours (AID 2283698). In a few lines: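 CYP3A4 induction read by qNPA chemiluminescence after 48 h, with fresh dosing solutions on consecutive days, in cultured human hepatocytes (two donors). Vehicle 0.2% DMSO as baseline; microscopy-based cytotoxicity annotated yes/no alongside data.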

Read-out in assay [10]: xenobiotic metabolism (CYP1A2), CYP1A2 (gene 1544)
Description: CLD_CYP1A2_48hr: CellzDirect (CLD) Gene Expression Assay for xenobiotic metabolism (CYP1A2) at 48 hours (AID 2283703). In a few lines:
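Cytotoxicity was flagged yes/no from morphology, while CYP1A2 transcript induction was detected by qNPA chemiluminescence after a 48-hour exposure. Human primary hepatocyte cultures from separate donors received fresh dosing solutions daily over two days, with 0.2% DMSO as vehicle and baseline.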

Read-out in assay [11]: Broad substrate specificity ATP-binding cassette transporter ABCG2 (Homo sapiens) (UniProt Q9UNQ0)
Description: CLD_ABCG2_48hr: CellzDirect (CLD) Gene Expression Assay for ABC Transporter (ABCG2) at 48 hours (AID 2283704).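 As to AC50: potency for induction of ABCG2 mRNA above the DMSO baseline.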 In a few lines:
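ABCG2 transcript measured at 48 h by quantitative nuclease protection (chemiluminescent) and fitted for increase relative to 0.2% DMSO. Hepatocyte cultures from separate donors got fresh compound daily over two days; morphology annotated cytotoxicity.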

Read-out in assay [12]: xenobiotic metabolism (CYP1A1), CYP1A1 (gene 1543)
Description: CLD_CYP1A1_48hr: CellzDirect (CLD) Gene Expression Assay for xenobiotic metabolism (CYP1A1) at 48 hours (AID 2283705). In a few lines:
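CYP1A1 transcript measured by quantitative nuclease protection (chemiluminescent) 48 h after two daily treatments of human hepatocyte cultures, versus 0.2% DMSO. Morphology-based cytotoxicity flags accompany data; two donor preparations used.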

Read-out in assay [13]: Glyceraldehyde-3-phosphate dehydrogenase (Homo sapiens) (UniProt P04406)
The assay is described as follows: CLD_GAPDH_48hr: CellzDirect (CLD) Gene Expression Assay for Baseline Control (Glyceraldehyde 3-phosphate dehydrogenase) at 48 hours (AID 2283706).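 Also: active means higher GAPDH mRNA than DMSO vehicle.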 A digest of the protocol:
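GAPDH baseline-control readout: qNPA chemiluminescent mRNA quantitation in human liver primary cells 48 h after daily dosing on two consecutive days, vehicle 0.2% DMSO; gain of signal fitted against DMSO, cytotoxicity flagged by phase-contrast morphology.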

Read-out in assay [14]: organic anion transporter (SLCO1B1), SLCO1B1 (gene 10599)
Description: CLD_SLCO1B1_48hr: CellzDirect (CLD) Gene Expression Assay for organic anion transporter (SLCO1B1) at 48 hours (AID 2283707). A digest of the protocol:
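SLCO1B1 transcript quantified by qNPA with chemiluminescent readout after 48 h of once-daily chemical exposure. Cultured human primary hepatocytes came from two donors, with 0.2% DMSO vehicle; positive-direction fitting against DMSO, cytotoxicity flagged by morphology.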

The nature of assay [15]: CLD_ACTIN_6hr: CellzDirect (CLD) Gene Expression Assay for Baseline Control (Actin) at 6 hours (AID 2283676).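 Also: active means increased actin mRNA relative to DMSO vehicle.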 In a few lines: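 Baseline actin transcript level measured by qNPA (S1 nuclease protection, chemiluminescence) in human hepatocyte cultures 6 h after chemical exposure; 0.2% DMSO vehicle as reference, cytotoxicity noted from morphology.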
Read-out in assay [16]: Cytochrome P450 2B6 (Homo sapiens) (UniProt P20813)
The assay is described as follows: CLD_CYP2B6_48hr: CellzDirect (CLD) Gene Expression Assay for xenobiotic metabolism (CYP2B6) at 48 hours (AID 2283699).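 Also: actives raise transcript level above DMSO so potency reflects induction.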 In a few lines: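 CYP2B6 transcript induction, read by quantitative nuclease protection (S1 digestion, chemiluminescent detection) 48 h after dosing, is fitted upward against 0.2% DMSO. Cultured human liver primary cells, two donor preparations, received fresh chemical daily over multiple concentrations.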

Read-out in assay [17]: Cytochrome P450 2C19 (Homo sapiens) (UniProt P33261)
The assay is described as follows: CLD_CYP2C19_6hr: CellzDirect (CLD) Gene Expression Assay for xenobiotic metabolism (CYP2C19) at 6 hours (AID 2283678). In a few lines: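 CYP2C19 transcript induction was quantified by quantitative nuclease protection assay with chemiluminescent read-out, 6 h after dosing. Cells were primary human hepatocytes from two donor preparations, given fresh dosing solutions daily in 0.2% DMSO vehicle. Activity was relative to DMSO.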

Read-out in assay [18]: alkyl and aryl transferase (GSTA2), GSTA2 (gene 2939)
The assay is described as follows: CLD_GSTA2_48hr: CellzDirect (CLD) Gene Expression Assay for alkyl and aryl transferase (GSTA2) at 48 hours (AID 2283708).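 Also: active means mRNA induction above DMSO vehicle baseline.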 In a few lines:
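GSTA2 mRNA quantified by qNPA chemiluminescence in human primary hepatocyte lysates after 48 h of daily fresh chemical dosing. Increases fitted against 0.2% DMSO vehicle baseline; cytotoxicity from morphology annotated yes/no.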

Glyceraldehyde-3-phosphate dehydrogenase (Homo sapiens), sequence (P04406 whole entry, looked up): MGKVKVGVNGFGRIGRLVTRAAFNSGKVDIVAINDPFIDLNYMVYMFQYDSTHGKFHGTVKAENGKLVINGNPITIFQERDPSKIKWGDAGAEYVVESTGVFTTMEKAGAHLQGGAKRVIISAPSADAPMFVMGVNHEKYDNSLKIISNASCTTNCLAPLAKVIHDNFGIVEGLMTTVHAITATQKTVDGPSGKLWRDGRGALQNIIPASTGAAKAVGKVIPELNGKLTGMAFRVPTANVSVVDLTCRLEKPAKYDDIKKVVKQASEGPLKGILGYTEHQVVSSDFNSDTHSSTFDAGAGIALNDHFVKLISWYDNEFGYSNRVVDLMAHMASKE
Cytochrome P450 3A4 (Homo sapiens), sequence (P08684 whole entry, looked up): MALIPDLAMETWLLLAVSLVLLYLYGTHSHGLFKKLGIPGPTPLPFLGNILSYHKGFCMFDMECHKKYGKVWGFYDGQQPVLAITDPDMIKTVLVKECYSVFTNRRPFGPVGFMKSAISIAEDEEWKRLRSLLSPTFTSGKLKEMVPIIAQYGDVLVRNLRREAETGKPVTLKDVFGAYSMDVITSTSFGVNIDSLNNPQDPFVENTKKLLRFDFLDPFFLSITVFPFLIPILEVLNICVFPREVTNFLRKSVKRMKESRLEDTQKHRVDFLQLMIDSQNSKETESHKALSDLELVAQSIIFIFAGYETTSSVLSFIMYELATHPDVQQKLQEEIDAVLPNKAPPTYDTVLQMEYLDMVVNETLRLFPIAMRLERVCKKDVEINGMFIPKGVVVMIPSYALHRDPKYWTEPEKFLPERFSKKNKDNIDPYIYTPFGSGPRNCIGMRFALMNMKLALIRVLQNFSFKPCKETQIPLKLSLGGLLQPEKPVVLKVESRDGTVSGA
Broad substrate specificity ATP-binding cassette transporter ABCG2 (Homo sapiens), sequence (Q9UNQ0 whole entry, looked up): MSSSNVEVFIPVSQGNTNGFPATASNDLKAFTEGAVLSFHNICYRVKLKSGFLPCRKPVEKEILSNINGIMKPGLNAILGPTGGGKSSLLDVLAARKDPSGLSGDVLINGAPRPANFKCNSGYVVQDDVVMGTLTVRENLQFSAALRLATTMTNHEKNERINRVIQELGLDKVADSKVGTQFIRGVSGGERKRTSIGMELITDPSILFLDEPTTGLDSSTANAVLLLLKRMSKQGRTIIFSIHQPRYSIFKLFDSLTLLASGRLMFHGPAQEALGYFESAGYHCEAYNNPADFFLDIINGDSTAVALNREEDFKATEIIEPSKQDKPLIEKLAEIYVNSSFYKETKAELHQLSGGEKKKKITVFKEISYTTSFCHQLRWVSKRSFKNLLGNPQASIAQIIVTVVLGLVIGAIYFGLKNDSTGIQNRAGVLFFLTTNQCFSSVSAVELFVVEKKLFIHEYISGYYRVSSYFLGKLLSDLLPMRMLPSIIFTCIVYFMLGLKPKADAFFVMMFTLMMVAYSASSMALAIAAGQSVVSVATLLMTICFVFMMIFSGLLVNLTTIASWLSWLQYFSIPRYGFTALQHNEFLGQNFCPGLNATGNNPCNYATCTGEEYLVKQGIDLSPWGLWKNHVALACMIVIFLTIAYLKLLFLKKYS
Cytochrome P450 2C19 (Homo sapiens), sequence (P33261 whole entry, looked up): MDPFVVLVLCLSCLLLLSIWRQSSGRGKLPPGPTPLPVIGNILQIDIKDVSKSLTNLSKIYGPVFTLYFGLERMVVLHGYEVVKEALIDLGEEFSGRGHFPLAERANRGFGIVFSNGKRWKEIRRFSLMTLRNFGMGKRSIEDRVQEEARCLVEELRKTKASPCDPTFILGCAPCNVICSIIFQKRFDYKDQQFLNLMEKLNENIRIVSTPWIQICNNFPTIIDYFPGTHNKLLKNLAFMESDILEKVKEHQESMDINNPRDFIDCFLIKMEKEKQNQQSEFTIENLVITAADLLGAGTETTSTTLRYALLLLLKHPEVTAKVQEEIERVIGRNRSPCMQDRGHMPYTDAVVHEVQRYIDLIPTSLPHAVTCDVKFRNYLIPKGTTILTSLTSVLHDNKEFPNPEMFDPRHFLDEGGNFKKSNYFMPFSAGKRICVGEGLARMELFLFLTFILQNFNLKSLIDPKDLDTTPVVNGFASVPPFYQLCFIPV

Regarding `Oc1cc(Cl)ccc1Oc1ccc(Cl)cc1Cl`, the result in assay [1], in [2], in assay [4], in assay [5], in assay [6] and in assay [7] was inactive. The outcome in [8], in assay [9], in [10], in [11], in assay [12] and in assay [13] was inactive. In assay [14], the compound was called inactive. The AC50 in [3] is 1.48 µM (active) and 4.99 µM (active) and 1.9 µM (active).
For `O=C(O)CCCOc1ccc(Cl)cc1Cl`, the call in assay [15], in [2], in assay [4], in [5], in [6] and in assay [7] was inactive. Further, the outcome in [16], in assay [10], in assay [11] and in [12] was inactive. For the same compound, the AC50 in assay [3] was 15.6 µM (active).
As to `CC(C)OC(=O)Nc1cccc(Cl)c1`, the call in assay [15], in assay [13] and in [14] was inactive. The AC50 in assay [2] is 6.86 µM (active); in [3], 72.3 µM (active); in assay [6], 7.72 µM (active); in assay [7] it was 20 µM (active); in assay [9] it was 36.3 µM (active); in [16] it was 20 µM (active). The AC50 in assay [10] is 2.46 µM (active); in assay [12], 5.09 µM (active).
As to `CCN(CC)C(=O)SCc1ccc(Cl)cc1`, the outcome in assay [1], in assay [15], in [17], in [7], in [10] and in assay [12] was inactive. Moreover, the AC50 in assay [2] was 1.84 µM (active); in assay [3], 23.4 µM (active); in [6], 3.93 µM (active); in assay [9], 20 µM (active); in assay [16], 20 µM (active).
As to `CC(C)(C)C(O)/C(=C\c1ccc(Cl)cc1Cl)n1cncn1` (stereo not given), the call in assay [15], in [4], in [7] and in assay [18] was inactive. Moreover, the AC50 in assay [2] is 0.733 µM (active); in [3], 8.76 µM (active); in assay [6] it was 0.621 µM (active); in [9], 1.9 µM (active); in [16], 0.983 µM (active); in assay [10], 3.7 µM (active). For the same compound, the AC50 is 31.5 µM (active) in [11] and 20 µM (active) in assay [12].
As to `CC(C)(C)C(O)C(Oc1ccc(Cl)cc1)n1cncn1` (stereo not given), the result in [1], in assay [15], in [4] and in assay [11] was inactive. Also, the AC50 in assay [2] was 0.656 µM (active); in assay [3] it was 52.6 µM (active) and 46.6 µM (active) and 57.3 µM (active); in assay [6] it was 2.51 µM (active); in assay [7], 6.66 µM (active); in [16] it was 3.18 µM (active); in assay [10], 5.29 µM (active). For the same compound, the AC50 in [12] is 5.32 µM (active).

A word on the AC50: it is the concentration giving half of the maximal activity seen.
